Each structure is given as a SMILES string.

One experiment concerns the target Hexose transporter 1 (Plasmodium falciparum) (UniProt O97467). Put plainly: ST_JUDE_LEISH: Cytotoxicity at 2uM final concentration against transgenic Leishmania Mexicana promastigotes LmPfHT that are glucose transport deficient and complemented with the Plasmodium falciparum hexose transporter. Activity is measured by DNA content using SYBR green in vitro. Type of experiment: functional.
A word on the inhibition: it is the change of the read-out against control, counted positive when it falls. As for `O=C(/C=C/c1ccc(Cl)c(Cl)c1)N1CCC(NCc2c[nH]c3ccccc23)CC1`, the inhibition was found to be 1.05%.
For the molecule `CCOc1ccc(-c2nonc2NC(=O)c2ccc(F)cc2)cc1OCC`, the inhibition was 2%.
`Cc1cc(C)cc(OCC(O)CN(Cc2cc(Cl)cc(Cl)c2)C(=O)Nc2ccccc2Cl)c1` (stereo not given): the inhibition is 1.42%.
`Cc1ccc(CNC(=O)c2cc3c(=O)n4ccccc4nc3n(CCCN3CCOCC3)c2=N)cc1`: the inhibition came out at 6.83%.
Consider `Cc1nc(-c2nc(N3CCOCC3)ncc2-c2ccsc2)sc1C`, for which the inhibition is -0.4%.
In the case of `CCN(CCNC(=O)Cn1c(C)cc2cc([N+](=O)[O-])ccc21)c1cccc(C)c1`, the inhibition worked out at 6.77%.
As for `O=C(Nc1ccc(F)cc1F)NC1CCN(c2ccnc3cc(Cl)ccc23)C1` (stereo not given), the inhibition is 7.63%.
The same measure, in the same setting: the value for `COc1cc2nc(NCc3ccc(S(N)(=O)=O)cc3)nc(Nc3ccc(Oc4ccccc4)cc3)c2cc1OC` was 4.39%; that for `CCC[C@@H]([C@@H](CC1CCC(C)CC1)C(=O)N[C@@H](CCCCNC(=O)c1ccccn1)C(=O)Nc1nccs1)N(O)C=O` (stereo not given in full) was 4.29%.
For the molecule `Cn1cc(C2CCN(CCCCNC(=O)c3sc(-c4ccc(C(F)(F)F)cc4)nc3CO)CC2)c2ccccc21`, the inhibition was -1.85%.
The same measure, in the same setting: the value for `O=C(NCCCCCN1CCC(c2c[nH]c3ccccc23)CC1)Nc1ccc(Cl)c(Cl)c1` was -1.05%; that for `N#CCCN1CCN(Cc2cccc(-c3ccc(-c4nc5ccccc5[nH]4)s3)c2)CC1` was -2.37%; that for `N=C(N)Nc1ccc(OCCCCCOc2ccc(NC(=N)N)c(Cl)c2)cc1Cl` was -1.31%.
As for `CC(NCCC1CCC(NC(=O)N[C@H](C)C(O)(c2ccccc2)c2ccccc2)CC1)c1cccc2ccccc12` (stereo not given in full), the inhibition came out at 16.2%.
With `Cc1nc(N)nc(N)c1-c1cc(Cl)c(Cl)c(Cl)c1`, the inhibition was found to be 0.89%.
As to `Cc1ccccc1NC(=O)C1CSCN1C(=O)OCc1ccccc1` (stereo not given), the inhibition is -0.23%.
As for `Cc1cc(C2CCN(CCCCNC(=O)c3ccc(-c4ccc(C#N)cc4)cc3)CC2)c(C)cc1O`, the inhibition was determined as 3.77%.
Regarding `COc1ccc2[nH]c(C)cc(=NN=Cc3ccccc3)c2c1`, the inhibition is 0.32%.
Turning to `COCCn1c(C)nc2ccccc2c1=O`, the inhibition worked out at 1.69%.
For the molecule `CC(C)(C)c1ccc(CN2CCC(NC(=O)c3ccc(-c4ccccc4Cl)s3)CC2)cc1`, the inhibition was 7.04%.
With `c1ccc(-c2cc3cccc(-c4nc5cnccc5[nH]4)c3o2)cc1`, the inhibition turned out to be 11.5%.
For the molecule `CC(Cc1ccc(OCCN2CCN(c3ccccc3)CC2)cc1)NCC(O)c1cccc(Cl)c1F` (stereo not given), the inhibition was 0.09%.
Consider `COc1ccc(-c2ccc(CNC(=O)c3ccc(C#N)cc3)c(F)c2)cc1CN1CCCN(C)CC1`, for which the inhibition was found to be 0.66%.
Turning to `CCN(CC)CCN(Cc1ccc(-c2ccc(C(F)(F)F)cc2)cc1)C(=O)Cn1c(SCc2ccc(F)cc2)nc(=O)c2sccc21`, the inhibition is 2.81%.
As to `CN1CCN(c2ccc(Nc3c(C(N)=O)cnc4cc(-c5ccoc5)ccc34)cc2C(F)(F)F)CC1`, the inhibition amounted to 2.21%.
Regarding `Cc1ccc(O)c(C(=O)c2cc(C(=O)Nc3ccccc3C)c(=O)n(-c3ccccc3C)c2)c1`, the inhibition is 3.71%.
Still for that read-out and setting: as for `Cc1ccc(-n2cc(CNCCc3nc(C)c[nH]3)c(-c3ccc(F)cc3)n2)cc1`, the figure is 3.49%; as for `CC(=O)Nc1cccc(CNCc2ccc(-c3cnc(N4CCCC(c5ccccc5)C4)nc3)cc2)c1` (stereo not given), 2.57%; as for `CCC(C)NCCC(c1ccccc1)c1ccccc1O` (stereo not given), 4.69%.
For the molecule `FC(F)(F)c1cc(Nc2ccc(Oc3ccccc3)cc2)c2cc(-c3ccncc3)ccc2n1`, the inhibition amounted to 0.41%.
In the case of `COc1cc(NC(=O)C(c2ccc(Cl)cc2)C(C)C)cc(OC)c1` (stereo not given), the inhibition amounted to 2.55%.
`Cc1nc(C)c(-c2ccc(Oc3ccc([S+](C)[O-])cc3)cc2)c(O)c1Br` (stereo not given): the inhibition stood at 3.7%.
Turning to `CC(C)CNC(=O)c1ccnc(-c2ccc(CNCCCc3ccccc3)cc2)c1`, the inhibition is 3.19%.
The same measure, in the same setting: as for `CNC(=O)C1Cc2c([nH]c3cc(Cl)ccc23)C2(CCN(CCc3ccccc3)CC2)N1` (stereo not given), the figure is 1.39%; as for `Cc1cccc2nc(-c3cccc(-c4cccc(NC(=O)C5CC(=O)Nc6ccccc65)c4)c3)[nH]c12` (stereo not given), -1.8%; as for `CS(=O)(=O)N1CC2(CCN(CCC(NC(=O)Nc3ccccc3)c3ccc(Cl)c(Cl)c3)CC2)c2ccccc21` (stereo not given), 3.17%.
Regarding `CC(C)C[C@H](NC(=O)c1ccc(OCCN2CCOCC2)cc1)C(=O)N[C@H](/C=N/NC(=O)OC(C)(C)C)CCc1ccccc1`, the inhibition turned out to be 8.52%.
Take `O=[N+]([O-])c1ccc2ncnc(Nc3ccc(F)c(Cl)c3)c2c1`: the inhibition worked out at 0.68%.
In the case of `COc1cc2ncnc(Nc3ccc(OC(F)(F)c4ccccc4)cc3)c2cc1OC`, the inhibition stood at 10.8%.
Consider `O=C(Nc1cccc(C(F)(F)F)c1)c1cccc2nc(C(F)(F)F)[nH]c12`, for which the inhibition is 24.2%.

In a further experiment the target is Glucose transporter (Leishmania mexicana) (UniProt O61059). Put plainly: ST_JUDE_LEISH: Cytotoxicity at 2uM final concentration against transgenic Leishmania Mexicana promastigotes LmGT2 that are glucose transport deficient and complemented with the L. Mexicana glucose transporter 2. Activity is measured by DNA content using SYBR green in vitro. It counts as functional.
Consider `O=C(/C=C/c1ccc(Cl)c(Cl)c1)N1CCC(NCc2c[nH]c3ccccc23)CC1`, for which the inhibition turned out to be 1.05%.
`CCOc1ccc(-c2nonc2NC(=O)c2ccc(F)cc2)cc1OCC`: the inhibition stood at 1.5%.
`Cc1cc(C)cc(OCC(O)CN(Cc2cc(Cl)cc(Cl)c2)C(=O)Nc2ccccc2Cl)c1` (stereo not given): the inhibition was -7.19%.
Same read-out and setting: as for `Cc1ccc(CNC(=O)c2cc3c(=O)n4ccccc4nc3n(CCCN3CCOCC3)c2=N)cc1`, the figure is 7.61%; as for `Cc1nc(-c2nc(N3CCOCC3)ncc2-c2ccsc2)sc1C`, 1.4%.
`CCN(CCNC(=O)Cn1c(C)cc2cc([N+](=O)[O-])ccc21)c1cccc(C)c1`: the inhibition was 6.91%.
On to `O=C(Nc1ccc(F)cc1F)NC1CCN(c2ccnc3cc(Cl)ccc23)C1` (stereo not given), for which the inhibition is 6.34%.
On to `COc1cc2nc(NCc3ccc(S(N)(=O)=O)cc3)nc(Nc3ccc(Oc4ccccc4)cc3)c2cc1OC`, for which the inhibition worked out at 3.67%.
For the molecule `CCC[C@@H]([C@@H](CC1CCC(C)CC1)C(=O)N[C@@H](CCCCNC(=O)c1ccccn1)C(=O)Nc1nccs1)N(O)C=O` (stereo not given in full), the inhibition stood at 1.8%.
For the molecule `Cn1cc(C2CCN(CCCCNC(=O)c3sc(-c4ccc(C(F)(F)F)cc4)nc3CO)CC2)c2ccccc21`, the inhibition is -0.2%.
On to `O=C(NCCCCCN1CCC(c2c[nH]c3ccccc23)CC1)Nc1ccc(Cl)c(Cl)c1`, for which the inhibition came to 1.89%.
Turning to `N#CCCN1CCN(Cc2cccc(-c3ccc(-c4nc5ccccc5[nH]4)s3)c2)CC1`, the inhibition is -0.4%.
On the same count and under the same terms, as for `N=C(N)Nc1ccc(OCCCCCOc2ccc(NC(=N)N)c(Cl)c2)cc1Cl`, the figure is -2.62%; as for `CC(NCCC1CCC(NC(=O)N[C@H](C)C(O)(c2ccccc2)c2ccccc2)CC1)c1cccc2ccccc12` (stereo not given in full), 13.4%.
Take `Cc1nc(N)nc(N)c1-c1cc(Cl)c(Cl)c(Cl)c1`: the inhibition amounted to 1.22%.
Turning to `Cc1ccccc1NC(=O)C1CSCN1C(=O)OCc1ccccc1` (stereo not given), the inhibition was -0.28%.
As for `Cc1cc(C2CCN(CCCCNC(=O)c3ccc(-c4ccc(C#N)cc4)cc3)CC2)c(C)cc1O`, the inhibition amounted to 4.8%.
Consider `COc1ccc2[nH]c(C)cc(=NN=Cc3ccccc3)c2c1`, for which the inhibition is -0.26%.
In the case of `COCCn1c(C)nc2ccccc2c1=O`, the inhibition is -0.79%.
`CC(C)(C)c1ccc(CN2CCC(NC(=O)c3ccc(-c4ccccc4Cl)s3)CC2)cc1`: the inhibition stood at 3.18%.
`c1ccc(-c2cc3cccc(-c4nc5cnccc5[nH]4)c3o2)cc1`: the inhibition turned out to be 10.6%.
In the case of `CC(Cc1ccc(OCCN2CCN(c3ccccc3)CC2)cc1)NCC(O)c1cccc(Cl)c1F` (stereo not given), the inhibition worked out at 1.85%.
With `COc1ccc(-c2ccc(CNC(=O)c3ccc(C#N)cc3)c(F)c2)cc1CN1CCCN(C)CC1`, the inhibition was -3.44%.
In the case of `CCN(CC)CCN(Cc1ccc(-c2ccc(C(F)(F)F)cc2)cc1)C(=O)Cn1c(SCc2ccc(F)cc2)nc(=O)c2sccc21`, the inhibition was 4.07%.
`CN1CCN(c2ccc(Nc3c(C(N)=O)cnc4cc(-c5ccoc5)ccc34)cc2C(F)(F)F)CC1`: the inhibition is 2.01%.
As to `Cc1ccc(O)c(C(=O)c2cc(C(=O)Nc3ccccc3C)c(=O)n(-c3ccccc3C)c2)c1`, the inhibition stood at 1.81%.
As to `Cc1ccc(-n2cc(CNCCc3nc(C)c[nH]3)c(-c3ccc(F)cc3)n2)cc1`, the inhibition is 2.6%.
Still for that read-out and setting: as for `CC(=O)Nc1cccc(CNCc2ccc(-c3cnc(N4CCCC(c5ccccc5)C4)nc3)cc2)c1` (stereo not given), the figure is 2.2%; as for `CCC(C)NCCC(c1ccccc1)c1ccccc1O` (stereo not given), 4.41%.
For the molecule `FC(F)(F)c1cc(Nc2ccc(Oc3ccccc3)cc2)c2cc(-c3ccncc3)ccc2n1`, the inhibition is -0.05%.
Turning to `COc1cc(NC(=O)C(c2ccc(Cl)cc2)C(C)C)cc(OC)c1` (stereo not given), the inhibition was found to be 1.33%.
With `Cc1nc(C)c(-c2ccc(Oc3ccc([S+](C)[O-])cc3)cc2)c(O)c1Br` (stereo not given), the inhibition is 3.99%.
With `CC(C)CNC(=O)c1ccnc(-c2ccc(CNCCCc3ccccc3)cc2)c1`, the inhibition turned out to be 2.74%.
For the molecule `CNC(=O)C1Cc2c([nH]c3cc(Cl)ccc23)C2(CCN(CCc3ccccc3)CC2)N1` (stereo not given), the inhibition worked out at 1.5%.
On the same count and under the same terms, the value for `Cc1cccc2nc(-c3cccc(-c4cccc(NC(=O)C5CC(=O)Nc6ccccc65)c4)c3)[nH]c12` (stereo not given) was 5.82%.
On to `CS(=O)(=O)N1CC2(CCN(CCC(NC(=O)Nc3ccccc3)c3ccc(Cl)c(Cl)c3)CC2)c2ccccc21` (stereo not given), for which the inhibition is 3.05%.
As for `CC(C)C[C@H](NC(=O)c1ccc(OCCN2CCOCC2)cc1)C(=O)N[C@H](/C=N/NC(=O)OC(C)(C)C)CCc1ccccc1`, the inhibition worked out at 5.94%.
Take `O=[N+]([O-])c1ccc2ncnc(Nc3ccc(F)c(Cl)c3)c2c1`: the inhibition came out at 2.32%.
Still for that read-out and setting: the value for `COc1cc2ncnc(Nc3ccc(OC(F)(F)c4ccccc4)cc3)c2cc1OC` was 7.93%; that for `O=C(Nc1cccc(C(F)(F)F)c1)c1cccc2nc(C(F)(F)F)[nH]c12` was 15%.
